Test results as given in PubChem BioAssay AID504362 (National Center for Advancing Translational Sciences (NCATS), 2011).
Results filed as inconclusive are left out. The source made the active and inactive calls. Calls come from the whole dose curve; as a rule, active = well fitted activation curve with a large enough effect; inconclusive = small, poorly fitted or top-dose-only effect; inactive = flat fitted curve, though single readings scatter.

Experiment: qHTS Assay for Identifying a Potential Treatment of Ataxia-Telangiectasia: SAR for Probe
Conditions: F2112 A-T fibroblasts, NCS-induced pKAP1 AlphaLISA; series mostly up to 76.9 µM
Description: NIH Chemical Genomics Center [NCGC] NIH Molecular Libraries Probe Centers Network [MLPCN] MLPCN Grant: MH089030-01 Assay Submitter (PI): Wei Zheng and Yosef Shiloh Ataxia-telangiectasia (A-T) is a devastating and progressive disease for which, there is no cure. Although A-T is a multisystem disease, it is stereotyped characterized by its neurological symptoms such as truncal ataxia, due to cerebellar cortical degeneration of the Purkinje and granule cells. Other symptoms of A-T are telangiectasias (dilated blood vessels), primary immunodeficiency, marked sensitivity to ionizing radiation (IR), chromosomal instability and predisposition to cancer. The underlying genetic cause of A-T is null mutations in the ATM (A-T mutated) gene. ATM is a nuclear serine/threonine kinase that functions as a master regulator of the cellular responses to double strand breaks (DSBs) in the DNA. Upon activation by DSBs, ATM phosphorylates a plethora of downstream targets, including KAP-1 on […]. KAP-1 phosphorylation occurs shortly in response to DSBs and mediates global chromatin relaxation, which facilitates DSB repair. To screen for small molecules that will compensate for the loss of ATM in cells derived from A-T patients, we monitored KAP-1 phosphorylation as a readout for ATM-like activity using an AlphaLISA assay. This set of data is for analogs of the probe molecule in the primary screening assay.
qHTS Assay Protocol: Step,Parameter,Value,Description 1. Cell Plating, 3 ul, 500 cells/well in OPTI-MEM, 1% FBS, 1% Pen/Strep 2. Incubation, 16-24 hr, 37C, 5% CO2, 95% humidity 3. Library compounds, 23 nl, 76.7 - 0.61uM dilution series final concentration 4. Incubation, 60 min, 37C, 5% CO2, 95% humidity 5. Reagent, 1 ul, 1600 ng/ml NCS in PBS + 0.05% BSA + 0.005% Tween 20 6. Incubation, 30 min, 37C, 5% CO2, 95% humidity 7. Reagent, 1 ul, Premixed detection reagents and lysis buffer 8. Reagent, 1 ul, 0.6% Antifoam A 9. Incubation, 6 hr, 25C, 95% humidity 10. Readout, EnVision, EnVision plate reader. AlphaScreen 1536-well protocol Cells were plated using medium-binding white solid-bottom tissue culture treated Kalypsys plates. Multidrop dispense of 3 uL of F2112 (hTERT immortalized A-T patient fibroblast cells). Detection reagent and lysis buffer was 3.75nM Rab-a-pKAP1 antibody bound to 75 ng/ul AlphaScreen SA donor bead, 3.75 nM Biot-M-a-KAP1 antibody bound to AlphaLISA protein A acceptor bead, 0.5x protease inhibitor cocktail and 0.25x PerkinElmer lysis buffer. EnVision protocol for 1536-well AlphaScreen read (30ms excitation, 100ms read), about 10 min/plate.

Q: With `CN1CCN(c2nc(C3=C(c4c[nH]c5ccccc45)C(=O)NC3=O)c3ccccc3n2)CC1` as the molecule, how does the Potency read?
A: The Potency was “inactive”.

Q: Which Potency does the source give for `CC1(C)C=Cc2ccc(O)c(C(=O)/C=C/c3ccccc3)c2O1` here?
A: The Potency was 36.8 µM (active).

Q: With `O=C(/C=C/c1ccccc1)n1cnc2ccccc21` as the molecule, how does the Potency read?
A: The Potency was “inactive”.

Q: With `C=CCSc1nc2ccccc2n1C(=O)/C=C/c1ccc(OC)c(OC)c1` as the molecule, how does the Potency read?
A: Its Potency is 14.6 µM (active).

Q: Which Potency does the source give for `COc1cc(/C=C/C(=O)c2ccccc2)cc(OC)c1OC` here?
A: Its Potency is 46.3 µM (active).

Q: With `CC1(C)C=Cc2c(O)cc(O)c(C(=O)/C=C/c3ccccc3)c2O1` as the molecule, how does the Potency read?
A: Its Potency is 46.3 µM (active).

Q: With `COc1c(C(=O)/C=C/c2ccccc2)ccc2c1C=CC(C)(C)O2` as the molecule, how does the Potency read?
A: The Potency was 36.8 µM (active).

Q: Which Potency does the source give for `COc1cc(/C=C/C(=O)n2cnc3ccccc32)cc(OC)c1OC` here?
A: Its Potency is 13 µM (active).

Q: For `CC(C)=C/C=C/C(=O)c1ccccc1O`, which Potency is on record?
A: Its Potency is “inactive”.

Q: Which Potency does the source give for `C=CCSc1nc2ccccc2n1C(=O)/C=C/c1ccc(F)cc1` here?
A: The Potency was 9.23 µM (active).
